# According to PubChem BioAssay (NCI):
# Several values for one entry are separate records, joined by “and”; a condition that tells them apart may be missing. Identical values can stand only once. Compounds without any hit were thinned out: in the full panel of roughly 83,000, 20% have a hit.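 Note: values are percent growth. 100 is the growth of untreated cells, values between 100 and 0 indicate rising inhibition; between -100 and 0 indicates cell death.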 Values without a mark were called inactive. Activity calls are given as the source filed them. The calls were made as follows: active = growth percent below 10; inactive = the rest.
# Test system: MDA-MB-468 breast
# Assay: NCI-60 one-dose screen, 48 h (100 = growth as untreated, 0 = no growth, -100 = all killed)
# Settings: 10 µM unless noted
row,SMILES,growth
1,Cc1ccc2c(c1)C(=O)/C(=C/c1cccc(F)c1)S2,84.7%
2,O=C1C[C@H](c2ccccc2)[C@H](c2ccccc2)C1,99.2%
3,CCCN1C(=O)N(CCC)C2C1NC(=S)N2/N=C/C=C/c1ccccc1OC (stereo not given),1.14% (active)
4,Cc1ccc2[nH]c3nc4cccnc4c(C)c3c2c1,-35% (active)
5,C=C(C)[C@@H]1CC[C@]2(C(=O)NS(=O)(=O)c3ccccc3)CC[C@]3(C)[C@H](CC[C@@H]4[C@@]5(C)CC[C@H](OC(=O)NS(=O)(=O)c6ccccc6)C(C)(C)[C@@H]5CC[C@]43C)[C@@H]12,25.8%
6,CCOc1nc(-c2ccccc2)cc2c(O)c(-c3nnco3)[nH]c(=O)c12,16.6%
7,CCNC(=O)Oc1ccc(/C(=C(\C)c2ccccc2)c2ccc(OCCCN(C)C)cc2)cc1,86.6%
8,CC1(C)C(=O)CC[C@]2(C)[C@H]3C(=O)C=C4[C@@H]5C[C@@](C)(C(=O)NCCNCCN)CC[C@]5(C)CC[C@@]4(C)[C@]3(C)CC[C@@H]12,114%
9,Cn1ncc2ncc(-c3ccc4ncc(C#N)c(N5CCc6cc(F)c(Cl)cc65)c4c3)cc21,8.25% (active)
10,COc1cc(Nc2c3ccc(Cl)cc3nc3ccc(OC)cc23)c2ncccc2c1,36.3%
11,NC(N)=Nc1ccc(Oc2cccc(NC(N)=Nc3ccc(Cl)c(C(F)(F)F)c3)c2)cn1,6.72% (active)
12,O=[N+]([O-])c1cc(S(=O)(=O)c2ccc(F)c([N+](=O)[O-])c2)ccc1F,88.4%
13,CCCCCCCCCCCCCCNc1nc(CO)ncc1-c1ccc(C(F)(F)F)cc1,98.1%
14,CCOC(=O)c1cc(C)[nH]c(=O)c1C#N,97.3%
15,Cc1ccn2c(-c3csc(Nc4cccc(O)c4)n3)c(C)nc2c1,-33.1% (active)
16,NS(=O)(=O)c1ccc(CCN2C(=O)C3C(C2=O)C2(Cl)C(Cl)=C(Cl)C3(Cl)C2(Cl)Cl)cc1 (stereo not given),109%
17,C[C@@H]1C[C@H]2C(=O)O[C@@H](C)C(NC(=O)[C@H](Cc3cc(F)cc(F)c3)NC(=O)Nc3ccc(C4CC4)cc3F)C(=O)N3CCC[C@H]3C(=O)N3CCCC[C@H]3C(=O)N[C@@H](CO)C(=O)N2C1 (stereo not given in full),-18.1% (active)
18,O=C1/C(=C/c2ccc(Cl)cc2)CN(C(=O)CCN2CCC(=NO)CC2)C/C1=C\c1ccc(Cl)cc1,-65.3% (active)
19,O=C(/C=C/C=C/c1ccccc1)c1ccco1,29.3%
20,CCN1CCN(C(=O)[C@]23CCC(C)(C)C[C@@H]2C2=CC[C@@H]4[C@@]5(C)CCC(=O)C(C)(C)[C@@H]5CC[C@@]4(C)[C@]2(C)CC3)CC1,30.5%

row,SMILES,growth
1,CC[C@H]1CN2CCc3cc(OC)c(OC)cc3C2C[C@@H]1CC1NCCc2cc(OC)c(OC)cc21 (stereo not given in full),-59.5% (active)
2,OC1(c2ccccc2)c2ccccc2N(c2ccccc2)c2ccc(Cl)cc21 (stereo not given),-75.3% (active)
3,O=C(CCCCCCNC(=O)C(O)(O)C(F)(F)F)Nc1nc2ccccc2s1,-12.8% (active)
4,CCN(CC)CCC(=O)c1ccc(OC)c2ccccc12,49.7%
5,N#Cc1ccc(C(F)(F)F)nc1N1CCC(C(=O)Nc2ccc(Cl)cc2)CC1,69.2%
6,NC(=O)Cc1nc(O)cc(=O)[nH]1,111%
7,NNc1ccc(S(N)(=O)=O)cc1,100%
8,O=C1CCC2=C3C4CCCCC4C(=O)C4CCCC(OC2C1)C34 (stereo not given),33.3%
9,COc1ccc2c(c1)c(-c1nc(N)nnc1-c1c[nH]c3ccccc13)cn2C,-9.57% (active)
10,O=S(=O)(Oc1ccc(-c2ccc3sccc3c2)cc1)c1ccccc1,85.2%
11,CN(C)c1ccc(C(=C2C=CC(=[N+](C)C)C=C2)c2ccc(N(C)C)cc2)cc1 (tested in a mixture with another compound),-95% (active)
12,Cc1ccc(Nc2nc(N)nc(Nc3ccc4ccccc4c3)n2)cc1,20.2%
13,Cc1onc(-c2c(F)cccc2Cl)c1-c1ncc(-c2ccc(Cl)cc2)o1,66.2% and 23.7%
14,O=C(/C=C\c1ccc(Cl)c(Cl)c1)c1ccccc1,79.8%
15,COc1ccc(C(=O)c2c(N)c(C#N)cn2-c2cccc(OC)c2)cc1,-3.17% (active)
16,COc1ccc(-n2nc(C(=O)NCC(=O)Nc3nc4cc(OC)ccc4s3)c3ccccc3c2=O)cc1,-8.37% (active)
17,CC(=O)NNC(=S)/N=C\C(C(=O)c1ccccc1)=C(/O)c1ccccc1,114%
18,CCCCCCCCCCCC(=O)C(CCCCCCCCCC)C(=O)Nc1ccccc1 (stereo not given),109%
19,O=C(CN1C(=O)S/C(=C\C(Cl)=C\c2ccccc2)C1=O)NCCCn1ccnc1,-28.2% (active)
20,C=CCSSC1N=CNc2nc[nH]c21 (stereo not given),5.55% (active)
